Records with an inconclusive call do not appear. The source made the active and inactive calls. Calls come from the whole dose curve; as a rule, active = well fitted inhibition curve with a large enough effect in the repeat runs; inconclusive = weak or mixed curves; inactive = flat fitted curve, though single readings scatter.
biological target: Voltage-gated inwardly rectifying potassium channel KCNH2 (Homo sapiens) (UniProt Q12809); test: Human Ether-a-go-go-Related Gene (hERG) channel small molecule antagonists: fluorescence cell-based qHTS assay (AID 1671200); details: hERG-U2OS cells, FluxOR thallium flux fluorescence; series mostly up to 76.8 µM; activity change, negative = inhibition: at the top concentration; note: nearly all actives have a fitted effect of over 50% in size
Sequence (Q12809 whole entry, looked up): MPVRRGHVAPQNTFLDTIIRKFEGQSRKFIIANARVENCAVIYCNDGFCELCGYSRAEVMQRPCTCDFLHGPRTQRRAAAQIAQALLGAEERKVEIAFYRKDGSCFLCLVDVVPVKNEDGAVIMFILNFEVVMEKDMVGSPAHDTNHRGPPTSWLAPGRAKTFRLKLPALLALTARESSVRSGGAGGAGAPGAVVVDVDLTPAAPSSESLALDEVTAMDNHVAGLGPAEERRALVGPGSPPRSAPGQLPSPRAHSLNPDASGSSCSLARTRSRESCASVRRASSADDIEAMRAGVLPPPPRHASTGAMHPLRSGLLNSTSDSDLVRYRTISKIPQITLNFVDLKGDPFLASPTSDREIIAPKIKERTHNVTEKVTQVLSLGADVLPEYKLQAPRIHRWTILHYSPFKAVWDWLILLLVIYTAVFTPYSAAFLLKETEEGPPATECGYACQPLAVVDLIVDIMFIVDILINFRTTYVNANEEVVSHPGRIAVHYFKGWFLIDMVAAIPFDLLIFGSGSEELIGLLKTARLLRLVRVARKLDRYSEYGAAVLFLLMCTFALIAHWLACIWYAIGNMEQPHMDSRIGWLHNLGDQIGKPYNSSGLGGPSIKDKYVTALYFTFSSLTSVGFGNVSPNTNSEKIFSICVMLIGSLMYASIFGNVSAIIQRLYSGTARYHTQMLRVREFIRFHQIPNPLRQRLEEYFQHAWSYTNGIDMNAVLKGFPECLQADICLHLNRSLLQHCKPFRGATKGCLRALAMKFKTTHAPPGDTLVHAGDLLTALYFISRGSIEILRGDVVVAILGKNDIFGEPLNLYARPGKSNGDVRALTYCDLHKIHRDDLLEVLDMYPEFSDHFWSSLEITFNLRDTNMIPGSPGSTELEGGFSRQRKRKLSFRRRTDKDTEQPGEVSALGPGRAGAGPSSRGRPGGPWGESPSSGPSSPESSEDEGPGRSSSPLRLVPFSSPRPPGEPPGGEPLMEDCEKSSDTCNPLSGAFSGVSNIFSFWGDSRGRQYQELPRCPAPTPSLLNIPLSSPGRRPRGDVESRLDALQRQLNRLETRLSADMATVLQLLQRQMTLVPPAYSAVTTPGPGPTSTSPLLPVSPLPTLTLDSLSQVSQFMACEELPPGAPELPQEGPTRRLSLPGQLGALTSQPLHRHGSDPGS
Procedure, shortened: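 Cell line hERG-U2OS; dye FluxOR II, 1 h RT dark; Tl+ stimulus; ex 480/em 540 nm, read each second for 2 min.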
% is set by controls: 0 for no effect and ±100 for the full control effect; potency is the fitted concentration of half-maximal effect.

Row | SMILES | activity change, negative = inhibition | Potency
1 | C=CC(=O)OCCN(CC)CC | -0.199% (inactive) | 
2 | CC(C)c1cccc(C(C)C)c1N1C(=O)c2ccc(O)cc2C1=O | -4.17% (inactive) | 
3 | COc1ccc2sc(C(=O)Nc3nnn[nH]3)c(OC(C)C)c2c1 | -0.252% (inactive) | 
4 | CC(C)=CCCC(C)CCOC(=O)C(C)C (stereo not given) | -0.0962% (inactive) | 
5 | COc1cc(C(=O)NS(=O)(=O)c2ccccc2C)ccc1Cc1cn(C)c2ccc(NC(=O)OC3CCCC3)cc12 | -2.94% [at 35.3 µM] (inactive) | 
6 | CCN1CCN(c2cc(-c3ccc(F)cc3)c3c(n2)CCCCCC3)CC1 |  | 4.65 µM (active)
7 | Cc1cnccn1 | 0.693% (inactive) | 
8 | Oc1ccc(-c2ccc(O)cc2)cc1 | 6.2% (inactive) | 
9 | O=C(O)CCn1c2c(c3ccccc31)C[C@H](NS(=O)(=O)c1ccc(F)cc1)CC2 | -0.974% [at 35.3 µM] (inactive) | 
10 | CCCCCCCCCCCCCC[n+]1ccccc1 |  | 5.49 µM (active)
11 | CNC(=S)NN | -3.03% (inactive) | 
12 | CC(NCCC(c1ccccc1)c1ccccc1)c1ccccc1 (stereo not given) |  | 1.69 µM (active)
13 | CC(CN(C)C)CN1c2ccccc2CCc2ccccc21 (stereo not given) |  | 15.1 µM (active)
14 | CCOCN(C(=O)CS(=O)(=O)O)c1c(C)cccc1CC | -5.31% (inactive) | 
15 | Cc1cn[nH]c1 | -1.28% [at 35.3 µM] (inactive) | 
16 | CCCCOCC | 6.04% (inactive) | 
17 | CC1CCCNC1 (stereo not given) | -6.96% (inactive) | 
18 | C=CCCCCCCC=C | 7.71% (inactive) | 

Row | SMILES | activity change, negative = inhibition | Potency
19 | CC(=O)OC1CCCCC1 | -0.369% (inactive) | 
20 | CCC(C)c1ccccc1 (stereo not given) | 5.96% (inactive) | 
21 | C=C1C(C)(C)[C@@]2(Cl)C(Cl)[C@]1(Cl)C(Cl)(Cl)C2(Cl)Cl (stereo not given in full) |  | 27 µM (active)
22 | Clc1ccc(C(Cn2ccnc2)OCc2ccsc2Cl)c(Cl)c1 (stereo not given) |  | 9.52 µM (active)
23 | C[C@H]1O[C@@H](O[C@H]2[C@@H](O)C[C@H](O[C@H]3[C@@H](O)C[C@H](O[C@H]4CC[C@@]5(C)[C@H](CC[C@@H]6[C@@H]5C[C@@H](O)[C@]5(C)[C@@H](C7=CC(=O)OC7)CC[C@]65O)C4)O[C@@H]3C)O[C@@H]2C)C[C@H](O)[C@@H]1O |  | inactive
24 | C=CC(C)(CCC=C(C)C)OC(=O)/C=C/c1ccccc1 (stereo not given) | -23.7% (inactive) | 
25 | Cc1c(C)n(Cc2ccccc2)c2ccc(C(=O)OCCN(C)C)cc12 |  | 10.7 µM (active)
26 | C1CC(COCC2CO2)CCC1COCC1CO1 (stereo not given) | -10.4% (inactive) | 
27 | C/C=C/C(=O)Oc1c(CCCCCC(C)C)cc([N+](=O)[O-])cc1[N+](=O)[O-] |  | 21.9 µM (active)
28 | CN1CCN(C2Cc3ccccc3Sc3ccc(Cl)cc32)CC1 (stereo not given) |  | 0.848 µM (active)
29 | CCCCCCCOC(=O)c1ccccc1C(=O)OCCCCCCC | -0.476% (inactive) | 
30 | CCCCCCCC(OC)OC | -2.37% [at 35.3 µM] (inactive) | 
31 | S=P(N1CC1)(N1CC1)N1CC1 | -2.94% (inactive) | 
32 | NC(=O)c1ccccc1N | 0.633% (inactive) | 
33 | Cc1cc2c(C(C)C)c(O)c(O)c(C=O)c2c(O)c1-c1c(C)cc2c(C(C)C)c(O)c(O)c(C=O)c2c1O | -7.54% [at 35.3 µM] (inactive) | 
34 | CCN(CC)CCSC(=O)C(c1ccccc1)c1ccccc1 |  | 2.68 µM (active)
35 | CSc1c(Cl)c(Cl)c(Cl)c(Cl)c1Cl | -8.35% (inactive) | 

— PubChem BioAssay (Tox21)
